# p53null 32C tox: p53 null cell cytotoxicity, permissive temperature. H1299-neo p53 null cells, ATP luminescence, 24 h, 32C. Potency, µM (series often up to 46.1 µM), for inactives: at the top dose activity change, negative = cytotoxicity, most hits filed as cytotoxic. 0.62% of 55,000 active;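 further: potency means the concentration at half of the fitted maximal effect; 0% = DMSO only and -100% = full killing by 100 µM tamoxifen; nearly all actives have a fitted effect of over 55% in size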
#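 H1299-neo (p53 null) cells, 600/well, treated 24 h at 32C with compound up to 46 uM; ATPlite luminescence viability, normalized to DMSO and 100 uM tamoxifen; AC50 by Hill fit.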
# HTT prom inh: inhibitors of huntingtin promoter activity; HEK293 HTT promoter firefly luciferase reporter, 24 h; Potency, µM (top dose mostly 57.5 µM), inactives show at the highest dose activity change, negative = inhibition, hits mostly inhibitors; 0.93% of 48,000 active; AID 1508623; further: potency means the concentration at half of the fitted maximal effect; nearly all actives have a fitted effect of over 50% in size
#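 Firefly luciferase signal from promoter-reporter HEK293 cells was scaled between vehicle (0%) and zero RLU (-100%). Compounds were tested at final concentrations of up to 57.5 uM over 24 h at 37 degrees C. PTC124 at 50 uM final served as control inhibitor.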
# DRV1 agonist: agonists of human resolvin D1 receptor DRV1 (GPR32). O75388. CHO-K1 GPR32 beta-arrestin PathHunter luminescence, 90 min; zero percent set by DMSO-only wells. activation, % at 76.9 µM. 2.5% of 48,000 active. AID 1346428;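 active means activation of at least 60% and not above a set upper limit, about 1 call in 100 departs from these limits; inconclusive means activation of 40% to 60%, or above that upper limit; inactive means activation under 40%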; further: 0% is about no effect
# Target sequence (O75388 whole entry, looked up): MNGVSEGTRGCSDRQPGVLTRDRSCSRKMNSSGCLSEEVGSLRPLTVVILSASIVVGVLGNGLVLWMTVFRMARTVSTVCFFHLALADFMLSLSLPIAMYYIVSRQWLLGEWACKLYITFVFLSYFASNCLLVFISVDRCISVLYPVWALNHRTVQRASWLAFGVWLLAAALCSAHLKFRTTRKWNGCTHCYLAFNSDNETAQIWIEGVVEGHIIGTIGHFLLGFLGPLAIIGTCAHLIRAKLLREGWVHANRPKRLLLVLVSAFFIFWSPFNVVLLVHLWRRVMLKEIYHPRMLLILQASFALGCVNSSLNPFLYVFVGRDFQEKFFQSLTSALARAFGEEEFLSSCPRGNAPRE
#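 Beta-arrestin recruitment read-out: luminescence from complemented beta-Gal in CHO-K1 GPR32 PathHunter cells, measured 1 h after detection reagent at ambient temperature following 90 min compound exposure at 37 °C; DMSO served as basal (EC0) control.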
# p53null 39C kill: selectivity test: cytotoxicity in p53 null cells, nonpermissive temperature; 0.97% of 55,000 active; H1299 p53-null (neo) cells, 39C, ATPlite viability, 24 h; Potency, µM (doses to about 46.1 µM), inactives show at the highest dose activity, negative = cell killing, actives largely listed as cytotoxic; AID 904;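 further: potency means the concentration at half of the fitted maximal effect; 0% = DMSO only and -100% = full killing by 100 µM tamoxifen; nearly all actives have a fitted effect of over 50% in size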
#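 Cells seeded at 600/well, 37C overnight. Compound added (up to 46 uM), plates shifted to 39C for 24 hr. ATPlite added, luminescence read after 20 min at room temperature.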
# HTT-AS act: HTT-AS promoter activation; HEK293 HTT-AS promoter firefly luciferase reporter, 24 h; response scale: percent change from vehicle, -100% = no light; Potency, µM (highest dose often 57.5 µM), without a hit: at the highest dose activity change, positive = activation, actives largely listed as activators; 0.24% of 48,000 active; further: potency means the concentration at half of the fitted maximal effect; nearly all actives have a fitted effect of over 55% in size
#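 HEK293 luciferase promoter-reporter cells (2,500/well) plated 24 h, then compounds added at up to 57.5 uM final for 24 h at 37 °C. Firefly luminescence by Dual-Glo, normalized to vehicle (0%) and zero RLU (-100%).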
# Starred values were filed as active, the others as inactive; ? = inconclusive; · = not tested or not shown; ! = not active in a repeat; [ ] = another dose, or the depositor's remark. In the library only some 3.9% were active in any assay of this set; here they are far more common. Unless noted, the call rests on the fitted dose curve; in most records, active means well fitted curve in the direction sought with a large enough effect; inconclusive means small, poorly fitted or top-dose-only effect, or another doubt; inactive means no such curve, though single readings can be large; an effect the other way counts as inactive or inconclusive.
SMILES,p53null 32C tox,HTT prom inh,DRV1 agonist,p53null 39C kill,HTT-AS act
COc1ccc(CNCCC(c2ccc3c(c2)OCO3)c2ccccc2OC)cc1 (configuration not stated),3.6%,-27.1%,-14.1,12.6µM*,-20.6%
Cc1oc(-c2cccc(Cl)c2)nc1CN1CCCC(C(=O)NCCc2ccc(Cl)cc2)C1 (configuration not stated),-1.4%,?,5.1,20µM*,-41.8%
CCC(=O)O[C@]1(C(=O)COC)[C@@H](C)C[C@H]2[C@@H]3CCC4=CC(=O)C=C[C@]4(C)C3(F)[C@@H](O)C[C@@]21C (some centres not stated),·,-0.8%,9.2,·,-9.4%
CCOC(=O)N1CCc2c(sc(NCc3cccs3)c2C(=O)Nc2cc(OC)ccc2OC)C1,22.7%,-9.4%,-0.1,5.8%,-16.2%
O=C(O)Cn1cnnn1,·,2.6%,-15.7,·,0.6%
Cc1csc2nc(-c3cccc(NC(=O)c4ccccc4Cl)c3)cn12,-25.7%,4.3%,-6.3,?,1.5%
Cc1c(N)cccc1C(F)(F)F,·,12.2%,13.0,·,0.3%
CCOc1ccc(CN2C(=O)C(=O)c3cccc(C)c32)cc1OC,-0.6%,-27.3%,-81.6,20µM*,-24.4%
Cc1ccccc1C(C(=O)NC1CCCC1)N(C(=O)Cn1cnc2ccccc21)c1cccc(F)c1 (configuration not stated),·,-3.1%,·,·,-19.4%
O=C1CC(c2nc(-c3ccccc3)no2)CN1c1ccccc1 (configuration not stated),-3.0%,0.0%,64.7*,-8.5%,9.4%
CC(=O)c1ccc(O)c(C(N)=O)c1,·,-4.0%,-17.6,·,-2.6%
O=C(Cc1ccc(F)cc1)NCCc1csc(-c2cccc(F)c2)n1,-9.0%,?,103.3*,1.9%,-17.5%
CC(C)(CC(=O)OCC(=O)Nc1ccccc1F)CC1=NS(=O)(=O)c2ccccc2N1,3.1%,?,111.6*,16.5%,-30.7%
CCn1c(=O)cc(SCC(=O)NCCc2cccc(C)c2)c2ccccc21,0.9%,-16.4%,96.7*,2.6%,-0.1%
Cc1ccc(C2=CC(c3ccccc3F)n3c(nc4ccccc43)N2)cc1C (configuration not stated),12.6µM*,-1.3%,23.2,?,?
O=C(NCCc1ccccc1)c1c[nH]c2ccc(S(=O)(=O)Nc3ccc(F)cc3F)cc2c1=O,15.3%,-12.8%,100.0*,1.7%,-20.8%
CCOc1ccc(S(=O)(=O)NCCc2csc3nc(-c4ccc(F)cc4)nn23)cc1,5.5%,25.1µM*,37.7,?,-41.6%
Clc1ccccc1-c1nc(-c2ccncc2)no1,·,30.1%,45.3,·,?
O=C1NC(c2ccccc2)(c2ccccc2)C(=O)N1COP(=O)(O)O,·,7.6%,-1.2,·,-0.3%
COc1ccccc1NC(=O)COC(=O)CC(C)(C)CC1=NS(=O)(=O)c2ccccc2N1,-6.2%,?,?,-0.5%,-34.5%
COc1ccc(N(CC(=O)N2CCN(c3cccc(Cl)c3)CC2)S(=O)(=O)c2c(C)noc2C)cc1,1.8%,?,-14.9,10µM*,-37.7%
Cc1cc(C)n2nc(SCC(=O)Nc3ccccc3)nc2n1,-2.7%,8.3%,5.2,20.8%,-1.2%
C#C[C@]1(O)CC[C@@H]2[C@@H]3CCc4cc(O)ccc4[C@H]3CC[C@@]21C,·,-25.5%,·,·,-34.8%
O=C(NCCc1csc(-c2ccc(F)cc2)n1)c1cccc(F)c1,-15.0%,?,65.7*,-13.5%,-28.5%
